# From PubChem BioAssay
# FBW7 activator: activators of human E3 ligase FBW7 | AlphaScreen FBW7–phospho-cyclin E peptide binding, activator screen | normalized activity (activation), % at 26.1 µM | hit rate 0.13% among 650,000; in the data active = normalized activity above about 1.9%;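 also: purified mutant Fbw7 with reduced substrate affinity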
# GPR151 activ: activates the human receptor GPR151. activation, % at 11.2 µM. PathHunter beta-arrestin GPR151 cells, luminescence. hit rate 1% among 650,000; in the data active = activation above about 4.9%;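 also: 0% = median of compound wells and 100% = cells with positive control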
# TEAD-YAP inh: TEAD-YAP interaction inhibition; inhibition, % at 9.12 µM; hit rate 1.4% among 640,000; AID 1259422; HEK-TIYL cells, TEAD-Gal4/YAP UAS-luciferase luminescence; in the data active = inhibition above about 32%;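 also: 0% = median of test compound wells and 100% = reference inhibitor wells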
# MITF primary: inhibitors of human MITF | AlphaScreen MITF homodimerization, bead proximity signal | O75030 | hit rate 0.91% among 650,000 | inhibition, % at 2.6 µM; in the data active = inhibition above about 50%;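 also: 0% = vehicle wells with protein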
# Target sequence (O75030 whole entry, looked up): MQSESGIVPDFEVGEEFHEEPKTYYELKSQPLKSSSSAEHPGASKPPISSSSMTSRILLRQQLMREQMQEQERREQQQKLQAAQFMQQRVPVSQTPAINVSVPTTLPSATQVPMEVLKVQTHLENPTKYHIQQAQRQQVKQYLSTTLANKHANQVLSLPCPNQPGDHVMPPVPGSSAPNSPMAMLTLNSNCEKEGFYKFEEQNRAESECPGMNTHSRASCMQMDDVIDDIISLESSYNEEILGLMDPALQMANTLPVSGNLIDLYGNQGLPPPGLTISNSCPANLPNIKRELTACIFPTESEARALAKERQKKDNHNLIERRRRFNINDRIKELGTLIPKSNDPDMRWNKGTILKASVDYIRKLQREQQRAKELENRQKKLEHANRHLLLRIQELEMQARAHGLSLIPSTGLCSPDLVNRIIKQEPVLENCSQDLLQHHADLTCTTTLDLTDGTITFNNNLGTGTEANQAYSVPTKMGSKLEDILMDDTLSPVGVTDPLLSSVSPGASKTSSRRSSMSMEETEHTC
# Starred values were filed as active, the others as inactive; nt = no result given. Only some compounds are listed: those with a hit (about 3.4% of all), similar ones and a draw of the others.
SMILES,FBW7 activator,GPR151 activ,TEAD-YAP inh,MITF primary
COc1ccc(OC)c(/C=C2/C(=O)ON=C2C)c1,-0.1,-0.2,-4.3,45.5
CN1CCCC(OC(=O)c2cc(Cl)ccc2Cl)C1 (stereo not drawn),-0.1,-0.2,-5.7,-6.2
COC(=O)c1c(C)oc2ccc(OCC(=O)OC(C)(C)C)cc12,0.1,0.3,-1.4,-4.0
CC(=O)N1CCc2cc(Br)cc(S(=O)(=O)N3CCCCC3)c21,0.0,0.5,-4.4,15.4
COC(=O)C(C(c1ccc(Cl)cc1)c1c[nH]c2ccccc12)[N+](=O)[O-] (stereo not drawn),-0.2,0.5,-0.3,-1.7
C=C(C)Cn1c(SC)nc2sc3c(c2c1=O)CCCC3,-0.1,-0.6,-6.7,-1.2
COc1ccc(N(C2C=CS(=O)(=O)C2)S(C)(=O)=O)cc1 (stereo not drawn),0.0,0.9,7.9,2.3
Cc1cccc(Cn2c(NCCN(C)C)nc3c2c(=O)[nH]c(=O)n3C)c1,-0.1,0.9,6.3,5.3
CCc1ccc(C(=O)On2c(-c3ccc(C(C)(C)C)cc3)nc3ccccc3c2=O)cc1,-0.6,-0.6,39.1*,-6.0
CCOc1ccc2nc(N3CCC(C(=O)N4CCC(C(N)=O)CC4)CC3)sc2c1,-0.1,-1.1,19.4,0.6
COCCNC(=S)N/N=C/c1ccc(N2CCOCC2)cc1,-0.1,-1.3,63.8*,-1.4
O=C(N/N=C/c1cccc(O)c1)c1ccc(F)cc1,0.0,-1.2,34.6*,8.0
Cc1cccc(-n2ncc3c(Nc4ccc(C)cc4C)ncnc32)c1,0.0,0.1,-26.6,8.2
O=C(NCc1cccc(C(F)(F)F)c1)c1cccc(Nc2ccc(N3CCOCC3)cc2)n1,0.2,3.9,62.3*,16.3
Brc1cccc(Nc2nc3nonc3nc2NCc2ccco2)c1,0.6,0.2,87.1*,-4.3
COc1ccc2c(=O)c(-c3ccc(O)cc3)coc2c1,-0.1,-2.0,80.8*,-7.4
O=[N+]([O-])c1ccc2nc(-c3ccc(OC(F)F)cc3)cn2c1,-0.1,0.7,44.7*,-4.2
COC(=O)C1=C(C)NC2=C(C(=O)CC(c3cccs3)C2)C1c1ccsc1 (stereo not drawn),0.8,-0.5,32.9*,9.3
CCN(CC)c1ccc(/C=C/C23NC(=O)CCN2c2ccc(C)cc2C3(C)C)cc1 (stereo not drawn),-1.1,1.6,51.8*,39.9
O=C(Nc1ccc(N2CCN(Cc3ccccc3)CC2)cc1)c1ccco1,0.5,0.4,-3.6,8.6
Cc1ccsc1C(=O)C1CCCN(Cc2ccc(N3CCNC3=O)cc2)C1 (stereo not drawn),0.2,-0.1,35.5*,-18.9
O=C(O)Cn1c2ccccc2c2nnc(SCC(=O)Nc3cccc(Br)c3)nc21,0.1,-0.7,0.9,-9.0
CC(=O)Nc1ccc(NC(=O)c2cnc(Nc3ccc(-n4ccnc4)cc3)s2)cc1,0.1,-1.0,-4.6,15.7
O=C(NCCc1ccco1)C(=O)NCC1CCCN1S(=O)(=O)c1ccccc1 (stereo not drawn),0.3,0.9,32.3*,13.7
O=C(NC1CCCC1)C1CCN(C(=O)Nc2ccc(F)cc2)CC1,0.0,-2.8,-37.2,21.7
SMILES,FBW7 activator,GPR151 activ,TEAD-YAP inh,MITF primary
COC(=O)c1ccc(NC(=O)COc2cccc(C)c2C)cc1,0.3,1.3,7.1,8.1
COc1ccc(-c2nc(C(N)=O)c3[nH]c(=O)n(-c4ccc(F)cc4)c3n2)cc1O,0.8,0.7,54.1*,16.5
CCOCCOC(=O)c1[nH]c2c(c1C)C(=O)CC(c1ccc(OC)c(OC)c1)C2 (stereo not drawn),0.0,0.5,21.0,9.2
Cc1nc(-c2ccccc2)nc2[nH]c(-c3ccccc3)cc(=O)c12,0.0,-0.9,12.4,7.6
N=c1c(C(=O)NCc2ccccc2)cc2c(=O)n3ccccc3nc2n1C1CCCCC1,-0.1,0.1,-2.1,5.2
COc1cccc(-c2nc(-c3ccccn3)no2)c1,0.7,-11.7,86.3*,-7.1
Cc1cc(C)c(S(=O)(=O)N2CCc3ccccc32)cc1[N+](=O)[O-],-0.1,0.6,63.5*,49.4
Cc1cccc(NC(c2cccc(C)n2)c2ccc3ccc(C)nc3c2O)n1 (stereo not drawn),0.5,-0.1,-17.0,15.1
CSc1ccc(CN2CCN(S(=O)(=O)c3ccc(F)cc3)CC2)cc1,0.7,-1.7,4.7,44.9
CC(=O)Oc1cccc2ccc(/C=C/c3ccc4c(c3)OCO4)nc12,0.0,-7.9,78.3*,14.2
Cc1cccc(C(=O)O/N=C(\N)c2ccccn2)c1,0.1,-8.0,82.1*,13.0
Oc1c(C(Nc2nccs2)c2ccco2)ccc2cccnc12 (stereo not drawn),-0.3,1.4,5.8,20.1
O=C(NCCCN1CCCC1=O)c1cnc(Br)s1,0.0,0.1,11.4,-1.7
Cc1cc(C(=O)NN=C2C3CC4CC(C3)CC2C4)c2ccccc2n1,-0.1,-0.9,47.3*,0.4
CC(=O)Nc1ccc(-c2nc3cccnc3s2)cc1,-0.1,-3.6,47.0*,12.4
COc1ccccc1C1C(C#N)=C(N)Oc2cc3ccccc3cc21 (stereo not drawn),-0.1,0.3,36.9*,4.1
O=C1c2ccc(Oc3ccc4c(c3)C(=O)N(Cc3cccnc3)C4=O)cc2C(=O)N1Cc1cccnc1,0.3,0.8,1.0,20.7
COc1cccc2cc(-c3cn4ccccc4n3)c(=O)oc12,0.1,-6.1,41.9*,7.0
Cc1ccc(CNC(=O)CSc2nnc3ccc(-c4ccccc4)nn23)cc1,-0.1,-1.5,-1.3,3.8
Nc1ccc2oc(-c3ccc(Cl)c(Cl)c3)nc2c1,0.0,-3.5,-3.0,-8.3
OCC1CCCN1c1nc(Nc2ccccc2)c2ncn(-c3ccsc3)c2n1 (stereo not drawn),-0.1,-0.7,36.0*,3.3
Cc1cccc(NC(=O)/C=C/C(=O)O)c1,-0.1,1.6,-12.1,8.0
O=C(Nc1cc([N+](=O)[O-])ccc1F)c1ccc(Br)cc1,-0.1,2.7,39.1*,-8.7
Cn1c(=O)oc2cc(S(=O)(=O)NC3CCN(Cc4ccccc4)CC3)ccc21,0.0,-1.1,-1.1,13.3
CN(C)c1ccc(-c2cnc3ccc(NCc4ccc5c(c4)OCO5)nn23)cc1,0.0,-0.4,54.6*,7.5
Cc1ccc(NC2C=CS(=O)(=O)C2)cc1C (stereo not drawn),0.1,-2.6,32.5*,7.1
COc1ccc(NC(=O)CCCCCN2C(=O)c3ccccc3C2=O)c(OC)c1,0.0,1.8,5.7,-11.7
